In PubChem BioAssay AID1159580 (chemical genetic matrix, 2015):
Hit rate of the full screen: of about 5,500 compounds, about 2,000 (36%) were called active. Inconclusive results (about 18%) are left out. No stated cut-off is given here; in the data, active means normalized growth mostly below about 0.91 (no sharp cut-off); inconclusive means no clear call, values can overlap the other calls; inactive means mostly above about 0.92. The list shows a part of the results.

Assay: chemical genetic growth profiling, strain panel (AID 1159580);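 further: tested at 20 µM; growth read once vehicle control cultures reached saturation at 30 °C; 1 = growth at the plate median or of vehicle wells; lower values mean less growth of the strain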
Settings: growth OD

Measured: normalized growth

C[C@@H]1C(=O)OC2[C@H](O)C34[C@@H]5OC(=O)[C@@]3(O[C@@H]3OC(=O)[C@H](O)[C@@]34[C@H](C(C)(C)C)[C@H]5O)[C@]21O (some centres undefined)
inactive: S. cerevisiae deletion strains, locus YJR066W, strain TOR1, active compounds read low 0.958 | S. cerevisiae deletion strains, locus YKL009W, strain mrt4, active compounds read low 1.02 | S. cerevisiae deletion strains, locus YKL068W, active compounds read low 1 | S. cerevisiae deletion strains, locus YKL085W, strain MDH1 (second series), active compounds read low 1.01 | S. cerevisiae deletion strains, locus YKL085W, strain MDH1, active compounds read low 1.01 | S. cerevisiae deletion strains, locus YKL160W, strain elf1, active compounds read low 0.981 | S. cerevisiae deletion strains, locus YKL190W, strain CNB1, active compounds read low 0.993 | S. cerevisiae deletion strains, locus YKR001C, strain vps1, active compounds read low 1.02 | S. cerevisiae deletion strains, locus YKR026C, strain gcn3, active compounds read low 0.977 | S. cerevisiae deletion strains, locus YKR091W, strain srl3, active compounds read low 0.955 | S. cerevisiae deletion strains, locus YLL001W, strain dnm1, active compounds read low 0.987 | S. cerevisiae deletion strains, locus YLL026W, active compounds read low 0.984 | S. cerevisiae deletion strains, locus YLL041C, strain sdh2, active compounds read low 0.971 | S. cerevisiae deletion strains, locus YLR027C, strain aat2, active compounds read low 0.973 | S. cerevisiae deletion strains, locus YLR039C, strain RIC1, active compounds read low 1 | S. cerevisiae deletion strains, locus YLR058C, strain SHM2, active compounds read low 1 | S. cerevisiae deletion strains, locus YLR102C, strain apc9, active compounds read low 1.01 | S. cerevisiae deletion strains, locus YLR113W, strain HOG1, active compounds read low 0.997 | S. cerevisiae deletion strains, locus YLR221C, strain rsa3, active compounds read low 0.978 | S. cerevisiae deletion strains, locus YLR258W, strain gsy2, active compounds read low 0.978 | S. cerevisiae deletion strains, locus YLR262C, strain YPT6 (second series), active compounds read low 0.964 | S. cerevisiae deletion strains, locus YLR262C, strain YPT6, active compounds read low 1.01 | S. cerevisiae deletion strains, locus YLR268W, strain sec22, active compounds read low 1.02 | S. cerevisiae deletion strains, locus YLR320W, strain mms22, active compounds read low 0.98 | S. cerevisiae deletion strains, locus YLR330W, strain CHS5, active compounds read low 1.01 | S. cerevisiae deletion strains, locus YLR342W, strain FKS1 (second series), active compounds read low 1.01 | S. cerevisiae deletion strains, locus YLR342W, strain FKS1, active compounds read low 0.982 | S. cerevisiae deletion strains, locus YLR357W, strain rsc2, active compounds read low 0.932 | S. cerevisiae deletion strains, locus YLR370C, strain arc18, active compounds read low 0.97 | S. cerevisiae deletion strains, locus YLR371W, strain rom2, active compounds read low 1.02 | S. cerevisiae deletion strains, locus YLR384C, strain iki3, active compounds read low 0.981 | S. cerevisiae deletion strains, locus YLR418C, strain cdc73, active compounds read low 1.02 | S. cerevisiae deletion strains, locus YML016C, strain PPZ1, active compounds read low 1.01 | S. cerevisiae deletion strains, locus YML032C, strain rad52, active compounds read low 1 | S. cerevisiae deletion strains, locus YML120C, strain ndi1, active compounds read low 0.975 | S. cerevisiae deletion strains, locus YML124C, strain tub3, active compounds read low 1.02 | S. cerevisiae deletion strains, locus YMR058W, strain fet3, active compounds read low 0.966 | S. cerevisiae deletion strains, locus YMR078C, strain ctf18, active compounds read low 1.02 | S. cerevisiae deletion strains, locus YMR125W, strain sto1, active compounds read low 0.941 | S. cerevisiae deletion strains, locus YMR129W, active compounds read low 0.959 | S. cerevisiae deletion strains, locus YMR205C, strain PFK2, active compounds read low 0.984 | S. cerevisiae deletion strains, locus YMR223W, strain ubp8, active compounds read low 1.03 | S. cerevisiae deletion strains, locus YMR231W, strain pep5, active compounds read low 0.984 | S. cerevisiae deletion strains, locus YMR263W, strain SAP30, active compounds read low 1 | S. cerevisiae deletion strains, locus YMR307W, strain GAS1, active compounds read low 0.979 | S. cerevisiae deletion strains, locus YNL067W, strain RPL9B, active compounds read low 0.995 | S. cerevisiae deletion strains, locus YNL071W, strain lat1, active compounds read low 0.974 | S. cerevisiae deletion strains, locus YNL183C, strain NPR1, active compounds read low 0.973 | S. cerevisiae deletion strains, locus YNL209W, strain ssb2, active compounds read low 0.971 | S. cerevisiae deletion strains, locus YNL233W, strain BNI4, active compounds read low 1 | S. cerevisiae deletion strains, locus YNL248C, strain rpa49, active compounds read low 0.961 | S. cerevisiae deletion strains, locus YNL250W, strain rad50, active compounds read low 1.02 | S. cerevisiae deletion strains, locus YNL271C, strain bni1, active compounds read low 1.01 | S. cerevisiae deletion strains, locus YNL298W, strain CLA4, active compounds read low 1.02 | S. cerevisiae deletion strains, locus YNL307C, strain MCK1, active compounds read low 1.03 | S. cerevisiae deletion strains, locus YNL322C, strain KRE1 (second series), active compounds read low 0.963 | S. cerevisiae deletion strains, locus YNL322C, strain KRE1, active compounds read low 1 | S. cerevisiae deletion strains, locus YNR049C, strain mso1, active compounds read low 0.95 | S. cerevisiae deletion strains, locus YNR052C, strain pop2, active compounds read low 1.01 | S. cerevisiae deletion strains, locus YOL012C, strain htz1 1.18 | S. cerevisiae deletion strains, locus YOL147C, strain pex11, active compounds read low 1.02 | S. cerevisiae deletion strains, locus YOR001W, strain rrp6, active compounds read low 0.972 | S. cerevisiae deletion strains, locus YOR061W, strain CKA2, active compounds read low 1 | S. cerevisiae deletion strains, locus YOR069W, strain VPS5, active compounds read low 0.997 | S. cerevisiae deletion strains, locus YOR070C, strain gyp1, active compounds read low 0.988 | S. cerevisiae deletion strains, locus YOR080W, strain dia2, active compounds read low 0.951 | S. cerevisiae deletion strains, locus YOR083W, strain WHI5, active compounds read low 0.988 | S. cerevisiae deletion strains, locus YOR106W, strain vam3, active compounds read low 0.978 | S. cerevisiae deletion strains, locus YOR136W, strain idh2, active compounds read low 1.01 | S. cerevisiae deletion strains, locus YOR144C, strain elg1, active compounds read low 1.01 | S. cerevisiae deletion strains, locus YOR184W, strain ser1, active compounds read low 1.03 | S. cerevisiae deletion strains, locus YOR231W, strain MKK1, active compounds read low 1.02 | S. cerevisiae deletion strains, locus YOR265W, strain rbl2, active compounds read low 0.977 | S. cerevisiae deletion strains, locus YOR270C, strain vph1, active compounds read low 0.935 | S. cerevisiae deletion strains, locus YOR290C, strain snf2, active compounds read low 0.953 | S. cerevisiae deletion strains, locus YOR316C, strain cot1, active compounds read low 1.02 | S. cerevisiae deletion strains, locus YPL051W, strain arl3, active compounds read low 0.985 | S. cerevisiae deletion strains, locus YPL055C, strain LGE1, active compounds read low 0.998 | S. cerevisiae deletion strains, locus YPL078C, strain atp4, active compounds read low 0.984 | S. cerevisiae deletion strains, locus YPL106C, strain sse1, active compounds read low 0.944 | S. cerevisiae deletion strains, locus YPL240C, strain hsp82, active compounds read low 0.979 | S. cerevisiae deletion strains, locus YPL241C, strain CIN2, active compounds read low 0.99 | S. cerevisiae deletion strains, locus YPL256C, strain CLN2, active compounds read low 1.06 | S. cerevisiae deletion strains, locus YPR119W, strain clb2, active compounds read low 1.01 | S. cerevisiae deletion strains, locus YPR141C, strain kar3, active compounds read low 1.01 | S. cerevisiae deletion strains, locus YPR163C, strain tif3, active compounds read low 1.02 | S. cerevisiae deletion strains, locus YPR167C, strain met16, active compounds read low 1.02 | S. cerevisiae deletion strains, strain wtn01, active compounds read low 1.04 | S. cerevisiae strains, strain wild type, active compounds read low 0.983
